Measurements as given in PubChem BioAssay (EPA / NIEHS).
Inconclusive results are not listed. Activity calls are given as the source filed them. How the source made its calls, unless noted: active means hit-call score of the fitted dose curve at least 0.9, where 1 is the maximum; inconclusive means response in the unintended direction; inactive means score below 0.9.

What was measured:
[1] = IUF_NPC4_neurite_length_120hr: Leibniz Research Institute for Environmental Medicine (IUF) 120-hour Neuronal Morphology Assay for Neurite Length (NPC4) (AID 2284302; active means hit-call score of the fitted dose curve at least 0.9, where 1 is the maximum; inactive means score below 0.9)
In short: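 Human fetal cortex (GW 16-19) neural progenitor spheres, 0.3 mm, were plated on poly-D-lysine/laminin in N2 differentiation medium and exposed from day 0 for 120 h, half-feeding at day 3. Mean TUBB3+ neurite length (µm) came from skeletonized images, relative to DMSO.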

[2] = IUF_NPC2-5_cytotoxicity_72hr: Cytotoxicity Assessment at 72 hours in the Leibniz Research Institute for Environmental Medicine (IUF) Neural Progenitor Cell Migration and Differentiation Assay for Cytotoxicity (NPC2-5) (AID 2284306);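 further: LDH release into supernatant measured by resorufin fluorescence marking membrane damage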
In short: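 Human fetal (GW 16-19) neural progenitor spheres, 0.3 mm, plated on poly-D-lysine/laminin in N2 differentiation medium and exposed from day 0 to 7 concentrations plus solvent control (DMSO ≤0.1%). LDH-dependent resazurin-to-resorufin fluorescence in supernatant at 72 h.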

[3] = IUF_NPC2-5_cytotoxicity_120hr: Cytotoxicity Assessment at 120 hours in the Leibniz Research Institute for Environmental Medicine (IUF) Neural Progenitor Cell Migration and Differentiation Assay (NPC2-5) (AID 2284307)
Description: IUF_NPC2-5 is a cell-based, multiplexed assay that uses hNPC, a human primary neural progenitor cells, with measurements taken at 72 or 120 hours after chemical dosing in a 96-well plate. Human neural progenitor cells (hNPC) are generated from human fetal brain cortex at gestational week (GW) 16-19. In the neural progenitor cell migration and differentiation assay (NPC2-5), hNPCs grown as spheres are plated on an extracellular matrix and migrate and differentiate out of the sphere core. The processes radial glia migration, neuronal and oligodendrocyte migration as well as neuronal differentiation, neuronal morphology and oligodendrocyte differentiation are studied using automated phase contrast imaging and automated fluorescence imaging in combination with high content image analysis. In parallel, the cell viability is assessed using an alamar blue viability assay and the cytotoxicity using a lactate dehydrogenase dependent membrane integrity assay.IUF_NPC2-5_cytotoxicity_120hr is one of 12 assay components measured from the IUF_NPC2-5 assay. […] LDH measurements are performed from medium supernatants of each well and are based on the reduction of resazurin to resorufin measured as fluorescence signal (relative fluorescence unit) in a multiplate reader. Data from the IUF_NPC2-5_cytotoxicity_120hr component was analyzed at the endpoint IUF_NPC2-5_cytotoxicity_120hr in the positive analysis fitting direction relative to the dynamic range and baseline of activity. […]
Culture protocol: After the cell expansion period the cells are cultured for up to four weeks in which they are passaged every week as described in 3.6. […] Therefore, half of the test condition solution (e.g. solvent control or compound dilution) is replaced by freshly prepared test condition solution.Test Method: Migration distance and cytotoxicity is determined after 72 hours based on brightfield images of each well. […] The plates are scanned using an automated high content imaging device and all nuclei and their positions are determined automatically based on their intensity and size. […]

[4] = IUF_NPC2-5_cell_number_120hr: Cell Number Assessment at 120 hours in the Leibniz Research Institute for Environmental Medicine (IUF) Neural Progenitor Cell Migration and Differentiation Assay (NPC2-5) (AID 2284308; active means hit-call score of the fitted dose curve at least 0.9, where 1 is the maximum; inactive means score below 0.9;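 further: count of Hoechst-stained nuclei in migration zone around plated human neural progenitor spheres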)
In short: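 Cell number is taken as all Hoechst-positive nuclei detected in the area into which cells migrate out of the sphere, scored at 120 h and referenced to DMSO solvent control, which was kept at no more than 0.1%.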

[5] = IUF_NPC2-5_viability_120hr: Viability Assessment at 120 hours in the Leibniz Research Institute for Environmental Medicine (IUF) Neural Progenitor Cell Migration and Differentiation Assay (NPC2-5) (AID 2284312; active means hit-call score of the fitted dose curve at least 0.9, where 1 is the maximum; inactive means score below 0.9)
Description: IUF_NPC2-5 is a cell-based, multiplexed assay that uses hNPC, a human primary neural progenitor cells, with measurements taken at 72 or 120 hours after chemical dosing in a 96-well plate. Human neural progenitor cells (hNPC) are generated from human fetal brain cortex at gestational week (GW) 16-19. In the neural progenitor cell migration and differentiation assay (NPC2-5), hNPCs grown as spheres are plated on an extracellular matrix and migrate and differentiate out of the sphere core. The processes radial glia migration, neuronal and oligodendrocyte migration as well as neuronal differentiation, neuronal morphology and oligodendrocyte differentiation are studied using automated phase contrast imaging and automated fluorescence imaging in combination with high content image analysis. In parallel, the cell viability is assessed using an alamar blue viability assay and the cytotoxicity using a lactate dehydrogenase dependent membrane integrity assay.IUF_NPC2-5_viability_120hr is one of 12 assay components measured from the IUF_NPC2-5 assay. It is designed to measure cell viability assessed as mitochondria-dependent reduction of resazurin to resorufin using the alamar blue viability assay. The viability is measured as a fluorescence signal (relative fluorescence unit) in a multiplate reader. Data from the IUF_NPC2-5_viability_120hr component was analyzed at the endpoint IUF-NPC2-5_viability_120hr in the positive analysis fitting direction relative to DMSO as the negative control and baseline of activity. Using a type of viability reporter, gain or loss-of-signal activity can be used to understand viability effects.
Culture protocol: After the cell expansion period the cells are cultured for up to four weeks in which they are passaged every week as described in 3.6. […] Therefore, half of the test condition solution (e.g. solvent control or compound dilution) is replaced by freshly prepared test condition solution.Test Method: Migration distance and cytotoxicity is determined after 72 hours based on brightfield images of each well. […]

[6] = VALA_TUBHUV_Agonist_CellCount: Viability Assessment in the VALA Sciences human Umbilical Vein Endothelial Tubule Formation (TUBHUV) Agonism Assay (AID 2284309)
Description: VALA_TUBHUV_Agonist is a cell-based, multiplexed assay that uses human umbilical vein endothelial cells (HUVEC). Measurements were taken 72 hours after chemical dosing in a 96-well plate.VALA_TUBHUV_Agonist_CellCount is the one of two assay components measured from the VALA_TUBHUV_Agonist assay. It is designed to make measurements of viability, a form of viability reporter, as detected with fluorescence intensity signals by HCS Fluorescent Imaging technology. Data from the assay component VALA_TUBHUV_Agonist_CellCount was analyzed at the endpoint, VALA_TUBHUV_Agonist_CellCount, in the positive analysis fitting direction relative to DMSO as the negative control and baseline of activity. Using a type of viability reporter, loss-of-signal activity can be used to understand viability. To generalize the intended target to other relatable targets, this assay endpoint is annotated to the cell cycle intended target family, where the subfamily is cell count.
[…]

[7] = VALA_TUBHUV_Antagonist_CellCount: Viability Assessment in the VALA Sciences human Umbilical Vein Endothelial Tubule Formation (TUBHUV) Antagonism Assay (AID 2284310)
In short: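 HUVEC co-cultured with HDF (1:3) 3 days in 10 ng/ml VEGF, then 3 days with compounds in VEGF medium. Fixed, nuclear stain and CD31 immunofluorescence, imaged; cell counts fitted versus 0.1% DMSO, loss of signal read as lower viability.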

[8] = VALA_TUBIPS_Agonist_TubuleLength: VALA Sciences human iPS-derived Endothelial Tubule Formation (TUBIPS) Agonism Assay (AID 2284311)
Description: VALA_TUBIPS_Agonist is a cell-based, multiplexed assay that uses human iPS-derived endothelial cells (iPSC). Measurements were taken 72 hours after chemical dosing in a 96-well plate.VALA_TUBIPS_Agonist_TubuleLength is the one of two assay components measured from the VALA_TUBIPS_Agonist assay. It is designed to make measurements of tubulogenesis, a form of morphology reporter, as detected with fluorescence intensity signals by HCS Fluorescent Imaging technology. This VALA_TUBIPS1 assay was designed to detect chemical activation of tubulogenesis, i.e. agonism.Data from the assay component VALA_TUBIPS_Agonist_TubuleLength was analyzed at the endpoint, VALA_TUBIPS_Agonist_TubuleLength, in the positive analysis fitting direction relative to DMSO as the negative control and baseline of activity. Using a type of morphology reporter, gain-of-signal activity can be used to understand developmental effects. To generalize the intended target to other relatable targets, this assay endpoint is annotated to the neurodevelopment intended target family, where the subfamily is tubulogenesis.
This HUVEC-HDF assay was designed to detect chemical suppression of tubulogenesis, i.e. antagonism. […]

[9] = IUF_NPC5_oligodendrocyte_differentiation_120hr: Leibniz Research Institute for Environmental Medicine (IUF) 120-hour Oligodendrocyte Differentiation Assay (NPC5) (AID 2284304);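 further: share of O4-positive cells among Hoechst nuclei found by CNN image analysis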
In short: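 Human primary NPC neurospheres migrating and differentiating on laminin for 120 h under continuous compound exposure (serial dilution, solvent control). Endpoint: percent O4+ oligodendrocytes among Hoechst nuclei, detected by CNN image analysis, with DMSO as negative control.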

[10] = IUF_NPC4_neurite_area_120hr: Leibniz Research Institute for Environmental Medicine (IUF) 120-hour Neuronal Morphology Assay for Neurite Area (NPC4) (AID 2284305)
In short: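 Human fetal cortex-derived neural progenitor spheres (0.3 mm, GW 16-19) plated on poly-D-lysine/laminin in N2 differentiation medium and exposed from day 0 for 120 h across 7 concentrations plus solvent control. Neurite area is mean pixel area per TUBB3-positive neuron via skeletonization, analysed relative to DMSO.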

Measured: AC50

CC(=O)Oc1ccccc1C(=O)O
inactive: [1] | [2] | [3] | [4] | [5]

O=c1c(O)c(-c2ccc(O)c(O)c2)oc2cc(O)cc(O)c12
inactive: [6]

Cc1cc(NC(=O)C(=O)O)cc(C)c1Oc1ccc(O)c2c1CCC2
active: [6] 91.7 µM | [7] 81.2 µM

CCCCC(CC)COC(=O)CC(C(=O)OCC(CC)CCCC)S(=O)(=O)O (stereo not given)
active: [6] 7.22 µM
inactive: [8]

C[Si]1(C)O[Si](C)(C)O[Si](C)(C)O[Si](C)(C)O1
inactive: [1] | [9] | [10] | [2] | [3] | [4] | [5]

OC[C@@H](O)[C@@H](O)[C@H](O)[C@H](O)CO
inactive: [1] | [9] | [10] | [2] | [3] | [4] | [6] | [8] | [5]

CCCc1cc(=O)[nH]c(=S)[nH]1
inactive: [6]

Oc1ccc2ccccc2c1N=Nc1ccccc1
inactive: [6]

COC(=O)c1ccc(O)cc1
inactive: [6] | [7]
